A short description of test [1]: liver-stage malaria parasite growth inhibition, primary screen, cell-based, HepG2, luciferase luminescence, HepG2 viability (AID 624349; in the data active means parasite load remaining mostly below about 12%, no sharp cut-off; inactive means mostly above about 10%;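 further: 100% = mean of DMSO negative control wells on the same plate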). Conditions: P. berghei liver stage in HepG2, luciferase luminescence, concentration not given here; parasite load remaining: stronger effect = lower value; viability: measured here: HepG2 viability without parasites.
A short description of test [2]: Cy5 fluorescence interference with SSB-bound oligo, artefact control for HCV NS3 helicase inhibitor project, biochemical, NIH Clinical Collection, E. coli SSB (AID 743268; call rule not given here).
The test system of test [3] is Hepatitis C virus NS3 helicase. As to the kind of experiment: HCV NS3 helicase inhibitors, primary screen, biochemical, fluorescence polarization, NIH Clinical Collection (AID 743270; call rule not given here). The settings on record: NS3 helicase binding to Cy5-dT15 DNA, stronger effect = higher value, concentration not given here.
Test [4] concerns the target Single-stranded DNA-binding protein (Escherichia coli (strain K12)) (UniProt P0AGE0). The test is described as follows: E. coli SSB displacement from DNA, counter-screen for HCV NS3 helicase inhibitor project, biochemical, fluorescence polarization, NIH Clinical Collection (AID 743271; in the data active means inhibition above about 28%). Conditions: stronger effect = higher value, concentration not given here.
Test [5] is described as follows: fluorescence interference in NS3h assay format, artefact control for HCV NS3 helicase inhibitor project, biochemical, NIH Clinical Collection (AID 743272; call rule not given here;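 further: HCV NS3 helicase with a Cy5 labelled single stranded DNA probe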). Conditions: fluorescence interference counterscreen, stronger effect = lower value.
Test [6] is described as follows: modulation of C. elegans fzo-1 (AID 1259413; call rule not given here;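 further: fzo-1 mutant C. elegans worms in liquid wells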). The settings on record: C. elegans fzo-1 modulator screen, mean read-out; stronger effect = higher value.
Test [7] concerns F380Y. The test is described as follows: modulators of BK channel variants, profiling panel, selectivity assay, cell-based, U2OS BacMam, thallium flux, beta subunits (AID 1259406).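 Further: initial slope of Thallos dye fluorescence rise after thallium is added; log ratio against the mean of 0.3% DMSO vehicle wells on the same plate.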 Conditions: at 30 µM.
The test system of test [8] is F380Y/beta1. The description is as above. The settings on record: at 30 µM.
In test [9] the test system is F380Y/beta2Delta. The test is described as above. Conditions: at 30 µM.
Test [10] concerns F380Y/beta4. The test is described as above. Conditions: at 30 µM.
Test [11] deals with Calcium-activated potassium channel subunit alpha-1 (Homo sapiens) + Leucine-rich repeat-containing protein 26 (Homo sapiens) (UniProt Q12791+Q2I0M4). The description is as above. The settings on record: F380Y/Slo1WT/gamma1, at 30 µM.
Test [12] concerns R275C. Described as above. The settings on record: at 30 µM.
The subject of test [13] is R275C/beta1. The test is described as above. The settings on record: at 30 µM.
The test system of test [14] is R275C/beta2Delta. Described as above. The settings on record: at 30 µM.
Test [15] relates to R275C/beta4. Described as above. Conditions: at 30 µM.
The subject of test [16] is R275C/Slo1WT/beta2. The test is described as above. The settings on record: at 30 µM.
Test [17] is described as follows: sensitizers of A549 cells to miR-34 induction, primary screen, imaging, A549 dox-inducible miR-34, nuclei and caspase counts (AID 1347080;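 active means compounds whose cell count with miR-34 switched on is under 0.7 times the count with it off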). Conditions: A549 miR-34 inducible, Hoechst nuclei count, 48 h.
Test [18] is described as follows: viability rescue of complex I mutant cybrids, primary screen, cell-based, galactose medium, ATP luminescence (AID 1645843;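 active means z-score of at least 1.8 in each of two replicates, scored against plate mean and spread of sample wells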;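 further: positive z means more ATP and so rescue of galactose-driven cybrid death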). The settings on record: complex I mutant cybrid cells, 72 h, stronger effect = higher value.
Test [19] can be described thus: survival rescue of mitochondrial mutant cells in low glucose, primary screen, MELAS cybrids, Rieske KO mouse fibroblasts, CellTiter-Glo (AID 1508586;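 active means mean z-score across replicates of 1.96 or higher in either the MELAS or the Rieske mutant cell line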;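 further: z relative to plate mean and SD of compound and empty wells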).
Setting [20] is: stronger effect = lower value, cell number ratio, induced over uninduced.
The mark [21] stands for this setting: measured here: relative caspase fold change +Dox/-Dox.
Where [22] appears, read: measured here: total cells with miR-34 induction, stronger effect = lower value.
Where [23] appears, read: measured here: total cells without miR-34 induction.

The values that follow come from PubChem BioAssay.

Values joined by “and” are separate entries in the source; they are usually repeats but may differ in a detail not shown here. Identical values can stand only once. Active and inactive are the calls of the source.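 How the source made its calls, unless noted: active means thallium flux through the channel raised or lowered by more than 3 SD from vehicle-only wells, actives on both sides; inactive means the rest.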

Chain of Calcium-activated potassium channel subunit alpha-1 (Homo sapiens) + Leucine-rich repeat-containing protein 26 (Homo sapiens) (Q2I0M4 whole entry, looked up, one chain of several): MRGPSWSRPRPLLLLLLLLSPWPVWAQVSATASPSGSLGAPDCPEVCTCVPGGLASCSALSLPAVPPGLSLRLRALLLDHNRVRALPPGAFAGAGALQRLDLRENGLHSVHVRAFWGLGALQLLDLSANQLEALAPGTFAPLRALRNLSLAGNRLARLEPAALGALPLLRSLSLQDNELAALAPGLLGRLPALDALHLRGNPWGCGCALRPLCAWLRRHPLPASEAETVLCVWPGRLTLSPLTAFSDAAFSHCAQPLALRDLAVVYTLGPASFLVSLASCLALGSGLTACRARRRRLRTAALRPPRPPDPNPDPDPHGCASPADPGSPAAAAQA

Turning to `O=C1c2c(O)cc(O)cc2O[C@H](c2ccc(O)c(O)c2)[C@H]1O`, the parasite load remaining in [1] was 112% (inactive). For the same compound, the viability in test [1] was determined as 91%. Moreover, the fluorescence ratio in [2] and in test [5] was 0.99 (inactive) in each case. For the same compound, the results for the inhibition in test [3] and in test [4] were 1.19% (inactive) and -1.64% (inactive), respectively. Also, in test [6], the mean signal is 241 (inactive). Further, the log fold change Tl+ flux in test [7] was 0.0483 (inactive); in [8], -0.0233 (inactive); in test [9], 0.00163 (inactive); in [10], 0.00589 (inactive); in test [11], 0.0266 (inactive); in test [12], -0.0716 (inactive). Also, the log fold change Tl+ flux in [13] was -0.00477 (inactive); in [14], 0.0423 (inactive); in test [15] it was 0.0387 (inactive); in test [16], -0.0121 (inactive).
Turning to `CC(=O)OCC(=O)C12OC3(CCCC3)OC1CC1C3CCC4=CC(=O)C=CC4(C)C3(F)C(O)CC12C` (stereo not given), the parasite load remaining in test [1] was 72.8% (inactive). The viability in [1] was 95.1%. Besides, the values for the fluorescence ratio in test [2] and in test [5] were 1.06 (inactive) and 0.98 (inactive), respectively. Moreover, the inhibition in test [3] was -5% (inactive); in test [4], 0.29% (inactive). For the same compound, the mean signal in [6] is 242 (inactive). Further, the fold change in [17] (setting [20]) is 0.97 (inactive); in [17] (setting [21]), 1.12. The cell count in test [17] (setting [22]) came to 5910; in test [17] (setting [23]), 6100. Moreover, the z-score in test [18] is -1.46 (inactive). Besides, the log fold change Tl+ flux in test [7] was 0.16 (active); in [8] it was -0.0293 (inactive); in [9], 0.0485 (inactive); in test [10], -0.0119 (inactive); in test [11], 0.0537 (inactive); in [12] it was -0.00403 (inactive). The log fold change Tl+ flux in test [13] is 0.0957 (inactive); in test [14], 0.0763 (inactive); in test [15], 0.0347 (inactive); in [16] it was 0.084 (inactive).
Regarding `CN(C)C1C(=O)C(C(N)=O)=C(O)C2(O)C(=O)C3=C(O)c4c(O)ccc(Cl)c4C(O)C3CC12` (stereo not given), the parasite load remaining in test [1] is 84.6% (inactive). In test [1], the viability is 103%. Further, the fluorescence ratio was 1.05 (inactive) in test [2] and 0.84 (inactive) in test [5]. In addition, the inhibition is -11.4% (inactive) in test [3] and -1.24% (inactive) in test [4]. The mean signal in test [6] is 261 (inactive). In addition, the fold change in test [17] (setting [20]) was 0.964 (inactive); in test [17] (setting [21]), 1.22. Moreover, the values for the cell count in [17] (setting [22]) and in test [17] (setting [23]) were 5440 and 5650, respectively. In addition, in test [18], the z-score is -1.45 (inactive). Further, the log fold change Tl+ flux is -0.0288 (inactive) in test [7]; -0.00371 (inactive) in [8]; -0.0136 (inactive) in test [9]; 0.00837 (inactive) in test [10]; 0.0307 (inactive) in test [11]; -0.0571 (inactive) in test [12]. In addition, the log fold change Tl+ flux was -0.0108 (inactive) in test [13], -0.203 (active) in [14], -0.101 (inactive) in test [15] and -0.0217 (inactive) in test [16].
Take `O=C1C(c2c(O)[nH]c3ccccc23)=Nc2ccccc21`: the parasite load remaining in test [1] is 27.8% (inactive). For the same compound, in test [1], the viability amounted to 67.8%. Besides, the fluorescence ratio is 1.08 (inactive) in test [2] and 1.13 (inactive) in test [5]. Further, the inhibition in test [3] is 26.5% (active); in test [4], 18.4% (inactive). Moreover, the mean signal in [6] is 275 (inactive). For the same compound, the fold change in [17] (setting [20]) is 0.964 (inactive) and 0.92 (inactive) and 0.909 (inactive); in [17] (setting [21]), 1.03 and 0.816 and 0.7. In addition, the cell count is 8910 and 4890 and 7650 in test [17] (setting [22]); 9240 and 5320 and 8410 in [17] (setting [23]). The z-score in test [19] (MELAS cybrid survival, CellTiter-Glo 48 h, stronger effect = higher value) is -0.237 (inactive); in [19] (Rieske KO mouse fibroblast survival, CellTiter-Glo 72 h), -0.638; in test [18], -0.25 (inactive). For the same compound, the log fold change Tl+ flux in test [7] is 0.00735 (inactive); in [8], 0.00413 (inactive); in [9] it was -0.012 (inactive); in test [10], 0.0357 (inactive); in test [11], -0.019 (inactive); in test [12], 0.0422 (inactive). For the same compound, the log fold change Tl+ flux is 0.013 (inactive) in [13], -0.00188 (inactive) in test [14], 0.0134 (inactive) in [15] and 0.0591 (inactive) in test [16].
